# Source: PubChem BioAssay (National Center for Advancing Translational Sciences (NCATS))
# TRHR ag: TRH receptor (human) agonism | P34981 | TRHR cells, calcium flux fluo-8, FDSS agonist mode | activation, % at 2 µM | hit rate 0.18% among 360,000 | AID 493084; further: 0% is about no effect
# Target sequence (P34981 whole entry, looked up): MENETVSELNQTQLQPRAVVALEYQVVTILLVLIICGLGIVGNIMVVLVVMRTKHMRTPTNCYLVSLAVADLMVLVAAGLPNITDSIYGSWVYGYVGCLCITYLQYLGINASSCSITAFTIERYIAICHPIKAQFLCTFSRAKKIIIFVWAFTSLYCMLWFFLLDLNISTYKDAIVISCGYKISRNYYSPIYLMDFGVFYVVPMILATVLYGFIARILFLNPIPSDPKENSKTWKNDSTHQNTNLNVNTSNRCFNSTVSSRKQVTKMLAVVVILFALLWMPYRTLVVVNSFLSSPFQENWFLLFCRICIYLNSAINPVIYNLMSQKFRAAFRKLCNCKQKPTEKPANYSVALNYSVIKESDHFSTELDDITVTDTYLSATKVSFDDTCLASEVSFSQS
#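 In this calcium-flux screen, cells bearing human TRHR are dye-loaded with fluo-8, baselined for 10 cycles, then exposed to library compounds; positive kinetic calcium responses during the agonist phase mark hits, with TRH as control.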
# D1 ag: activates the human D1 dopamine receptor; P21728; HEK293 T-REx D1 cells, calcium flux, agonist mode; activation, % at 2 µM; hit rate 1% among 360,000; further: 0% is about no effect
#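 Inducible HEK293 T-REx D1 cells, force-coupled to calcium signalling, were plated at 4000 cells/well with tetracycline and held overnight at 30 C. After no-wash calcium dye loading, compound-evoked calcium rise over 180 s flagged agonists.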
# D1 potentiator: potentiators of human D1 dopamine receptor; P21728; HEK293 TREx D1 cells, calcium flux, dopamine EC20 potentiation; potentiation, % at 10 µM; hit rate 0.036% among 360,000; AID 504651; in the data active means potentiation above about 30%; further: 0% is about no effect
# D1 antagonist: human D1 dopamine receptor antagonism; activity change, negative = inhibition, % at 10 µM; HEK293 TREx D1 cells, calcium flux, dopamine EC80; hits give low values; P21728; hit rate 3.2% among 360,000; AID 504652; in the data active means activity change below about -30%; further: on the % scale 0 is the no-effect control and ±100 the full control effect
#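 Antagonism measured as reduced calcium response to an EC80 dopamine addition following 180 s compound pre-read; cells were inducible HEK293 Trex D1 plated overnight at 30 C, read kinetically at 1 cycle/sec.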
# TRHR enhancer: allosteric enhancers of human TRH receptor. P34981. TRHR cells, fluo-8 calcium fluorescence, EC20 TRH enhancement. enhancement, % at 2 µM. hit rate 0.66% among 360,000. AID 493056; in the data active means enhancement above about 30%; further: 0% is about no effect
#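 Enhancer read-out: after compound pinning and an initial kinetic agonist-mode read, an EC20 of TRH (10 nM final) was injected and fluo-8 calcium signal (Ex 480/Em 530) followed at 1 s/cycle for 100 cycles in TRHR-expressing cells.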
# The depositor's hits bear a star. Compounds with a hit are over-represented: about 4.7% of the library has one in this group of screens. Unless noted, no stated cut-off is given here; in the data, active means activation above about 30%; inactive means the rest.
SMILES,TRHR ag,D1 ag,D1 potentiator,D1 antagonist,TRHR enhancer
C/C(=N\NC(=O)c1cccc(N/N=C(\C)c2ccc([N+](=O)[O-])cc2)c1)c1ccc([N+](=O)[O-])cc1,-0.1,0.1,-14.4,-37.6*,1.5
Cc1ccc(S(=O)(=O)NCC(=O)NC2CCCCCC2)cc1,-0.3,1.4,-0.4,32.0,33.5*
COC(=O)c1cc2c(C)c(C)c3ccccn3c-2c1C(=O)OC,4.2,8.2,-2.9,-5.4,3.4
Cc1cc(C)cc(N(CCC#N)C(=O)CSC2=Nc3ccccc3C3CC=NN23)c1 (configuration not stated),0.5,3.3,-1.3,11.0,33.6*
Cc1cc(C(=O)Nc2ccccc2Cl)c2ccccc2n1,1.0,3.1,1.6,-4.2,6.6
CC(NC(=O)CSc1n[nH]c(-c2ccccc2Cl)n1)c1nc2ccccc2n1C (configuration not stated),-0.5,0.3,-2.4,1.3,-1.9
CN1CCC(N(C)S(=O)(=O)c2ccc(NC(=O)COc3ccc(Cl)cc3)cc2)CC1,1.7,47.6*,-2.9,-17.9,-0.4
CCCCN(CCCC)C(=S)N/N=C/c1c(C)[nH]n(-c2ccccc2)c1=O,-0.7,0.7,-6.0,-11.3,6.3
O=C(N1CCOCC1)C12CC3CC(C1)CC(C(=O)N1CCOCC1)(C3)C2,2.7,2.8,-0.1,-6.6,-2.9
O=c1c2cccnc2[nH]c(=S)n1CCCN1CCN(c2ccccc2F)CC1,0.4,2.4,-6.0,-14.4,14.5
CCCCn1c(N)c(N(CCOC)C(=O)c2ccc(Cl)c(S(=O)(=O)N3CCCC3)c2)c(=O)[nH]c1=O,0.3,2.7,-9.9,-0.7,-1.0
Cc1c2cnn(CC(=O)N3CCN(c4ccc(F)cc4)CC3)c(=O)c2c(C)n1Cc1ccccc1F,0.6,11.0,-3.9,-7.9,-9.0
COc1ccc(/C=C(\C#N)C(=O)NCc2cccs2)cc1OC,-1.1,0.5,0.5,-34.4*,26.2
CCN(Cc1ccccc1)S(=O)(=O)c1ccc(S(=O)(=O)N2CCN(CCC#N)CC2)cc1,0.6,-0.8,-5.2,-42.5*,-9.7
COc1ccc(S(=O)(=O)c2c(Nc3c(C)cccc3C)sc(C(=O)c3ccc(F)cc3)c2N)cc1,3.0,52.2*,-2.0,9.3,8.4
N#C/C(=C\c1ccccn1)c1nc2ccccc2s1,45.1*,148.4*,7.1,-3.1,3.0
CCc1ccc(-c2ccc3nnc(SC)n3n2)cc1,0.2,4.0,-5.3,3.6,3.8
CC(C)NC(=O)CCCc1c[nH]c2ccccc12,-0.5,2.5,-5.1,-12.8,32.8*
FC(F)c1nc2ccccc2[nH]1,-0.2,-0.9,-2.2,18.5,3.0
COCCCNC(=O)c1c(NC(=O)Cc2coc3c(C)c(C)ccc23)sc2c1CCCC2,0.2,4.0,-2.6,3.9,-4.3
CC(C)(C)NCC(O)Cn1cc(C=O)c2ccccc21 (configuration not stated),1.7,2.4,4.5,12.7,2.0
Cc1ccc(C)c(S(=O)(=O)N2CCN(C(=O)CSc3ccccc3)CC2)c1,0.7,-0.9,-3.5,-40.5*,3.2
CCCCOc1ccc(C(=O)NCc2nnnn2-c2ccc(C)c(C)c2)cc1,-0.5,3.3,0.5,-19.5,4.7
Cn1c(=O)n(C)c2cc(NC(=O)COc3ccc(Cl)cc3)ccc21,-0.3,17.9,-6.3,-32.9*,0.4
CCCCC1CCC(C(=O)N2CC(=O)Nc3ccc(C)cc3C2c2ccc(F)cc2)CC1 (configuration not stated),-0.3,5.2,0.2,-53.0*,-6.4
O=C(NC1CCCCC1)c1cccc(OCc2ccccc2)c1,0.2,37.1*,-2.2,-27.2,-3.1
O=C(Nc1ccc(F)cc1)C1CCN(S(=O)(=O)c2cccs2)CC1,-1.5,12.9,-0.6,-39.5*,-6.4
COc1cccc(Nc2sc(C(=O)c3ccc4c(c3)OCO4)c(N)c2S(=O)(=O)c2ccccc2)c1,1.4,29.6,4.2,3.2,5.9
CCc1ccccc1-n1c(N)c(C(=O)OC)c2nc3ccccc3nc21,0.1,0.1,-1.9,-11.3,1.6
